The target in the test is Voltage-dependent N-type calcium channel subunit alpha-1B (Homo sapiens) (UniProt Q00975). In words: disruptors of CaV2.2 binding to Mint1 – biochemical, HTRF (AID 2073). Conditions: HTRF protein-protein interaction, Mint1-CaV2.2, at 20 µM, stronger effect = higher value. For orientation: Time-resolved FRET reads energy transfer from a long-lived donor to a nearby acceptor.
Setting [1] is: measured here: average of repeat tests.

Where “and” joins values, the source holds several entries; their conditions need not be identical. Equal entries are not always repeated. Screen size: about 290,000 compounds; about 570 (0.2%) were called active. Not shown: some 1% with an inconclusive outcome. No stated cut-off is given here; in the data, active means inhibition mostly above about 51% (no sharp cut-off); inconclusive means no clear call, values can overlap the other calls; inactive means mostly below about 53%. Many of the other results were omitted from the sample, so actives are more common in it than they were.

Chain of Voltage-dependent N-type calcium channel subunit alpha-1B (Homo sapiens) (Q00975 whole entry, looked up): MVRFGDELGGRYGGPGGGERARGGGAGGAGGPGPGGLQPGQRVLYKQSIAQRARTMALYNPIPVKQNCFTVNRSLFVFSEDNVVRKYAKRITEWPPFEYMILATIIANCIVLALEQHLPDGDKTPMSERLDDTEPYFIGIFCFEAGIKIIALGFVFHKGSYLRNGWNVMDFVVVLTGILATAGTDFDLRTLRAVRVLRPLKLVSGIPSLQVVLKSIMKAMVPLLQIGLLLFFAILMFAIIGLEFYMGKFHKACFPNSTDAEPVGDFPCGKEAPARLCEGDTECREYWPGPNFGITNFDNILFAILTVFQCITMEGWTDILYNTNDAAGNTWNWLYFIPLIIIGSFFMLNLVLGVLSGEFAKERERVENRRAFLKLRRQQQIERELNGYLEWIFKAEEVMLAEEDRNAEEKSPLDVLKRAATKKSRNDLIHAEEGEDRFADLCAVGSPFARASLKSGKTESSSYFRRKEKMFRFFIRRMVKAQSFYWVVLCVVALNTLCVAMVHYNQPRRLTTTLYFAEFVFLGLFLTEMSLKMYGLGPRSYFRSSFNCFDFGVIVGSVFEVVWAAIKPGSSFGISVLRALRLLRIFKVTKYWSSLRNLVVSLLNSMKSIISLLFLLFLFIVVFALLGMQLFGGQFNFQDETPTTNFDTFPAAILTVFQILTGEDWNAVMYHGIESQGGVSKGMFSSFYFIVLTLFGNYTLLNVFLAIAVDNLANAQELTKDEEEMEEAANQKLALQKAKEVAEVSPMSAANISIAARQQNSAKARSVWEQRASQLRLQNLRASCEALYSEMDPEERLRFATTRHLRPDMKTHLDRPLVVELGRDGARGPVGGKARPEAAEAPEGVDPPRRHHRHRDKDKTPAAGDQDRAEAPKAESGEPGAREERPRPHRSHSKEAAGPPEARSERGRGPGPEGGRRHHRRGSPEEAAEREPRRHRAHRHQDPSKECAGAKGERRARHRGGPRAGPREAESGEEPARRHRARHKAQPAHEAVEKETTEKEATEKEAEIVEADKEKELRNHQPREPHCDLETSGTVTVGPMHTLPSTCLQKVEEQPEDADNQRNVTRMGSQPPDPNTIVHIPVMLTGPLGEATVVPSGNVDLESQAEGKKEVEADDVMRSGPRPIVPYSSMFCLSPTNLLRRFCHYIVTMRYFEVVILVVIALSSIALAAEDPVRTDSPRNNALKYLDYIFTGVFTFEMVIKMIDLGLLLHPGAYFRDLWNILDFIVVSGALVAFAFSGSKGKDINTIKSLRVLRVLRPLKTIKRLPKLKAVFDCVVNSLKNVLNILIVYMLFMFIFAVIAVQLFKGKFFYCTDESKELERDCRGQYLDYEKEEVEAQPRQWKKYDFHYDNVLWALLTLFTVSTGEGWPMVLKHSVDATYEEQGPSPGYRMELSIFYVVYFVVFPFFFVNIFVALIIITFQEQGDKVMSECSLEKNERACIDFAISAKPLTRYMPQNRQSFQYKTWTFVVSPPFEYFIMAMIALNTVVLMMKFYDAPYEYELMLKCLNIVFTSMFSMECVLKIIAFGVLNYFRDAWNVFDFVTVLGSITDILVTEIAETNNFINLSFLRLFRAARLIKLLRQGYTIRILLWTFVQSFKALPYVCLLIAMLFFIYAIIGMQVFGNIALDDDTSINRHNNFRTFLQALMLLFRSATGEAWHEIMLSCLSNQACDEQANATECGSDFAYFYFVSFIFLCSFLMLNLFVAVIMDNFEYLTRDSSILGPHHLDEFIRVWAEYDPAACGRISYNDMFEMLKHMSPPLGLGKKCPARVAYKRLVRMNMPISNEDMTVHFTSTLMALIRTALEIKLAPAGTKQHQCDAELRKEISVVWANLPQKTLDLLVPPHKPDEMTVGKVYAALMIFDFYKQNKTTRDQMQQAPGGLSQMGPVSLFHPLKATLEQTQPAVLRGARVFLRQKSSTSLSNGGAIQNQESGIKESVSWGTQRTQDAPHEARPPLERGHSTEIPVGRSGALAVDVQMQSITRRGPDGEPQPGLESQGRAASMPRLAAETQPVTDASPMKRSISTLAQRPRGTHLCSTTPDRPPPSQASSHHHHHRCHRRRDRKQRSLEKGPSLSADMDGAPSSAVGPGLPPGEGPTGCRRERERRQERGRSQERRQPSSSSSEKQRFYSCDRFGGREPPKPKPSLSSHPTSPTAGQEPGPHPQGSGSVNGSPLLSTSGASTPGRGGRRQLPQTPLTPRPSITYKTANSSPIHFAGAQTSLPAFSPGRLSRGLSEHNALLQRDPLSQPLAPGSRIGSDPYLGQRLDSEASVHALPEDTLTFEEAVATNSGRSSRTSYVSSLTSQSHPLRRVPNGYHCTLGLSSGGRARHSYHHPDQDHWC

A word on the inhibition: it is the drop in the measured response relative to a control, in per cent. As to `Cc1cc(C)c(NC(=O)CN2CCN(c3ccccn3)CC2)c(C)c1`, the inhibition was -1.2% (inactive).
With `CCOc1ccc(C(=O)NC(=S)NCCCN2CCOCC2)cc1`, the inhibition is -2.3% (inactive).
Same read-out and setting: the same measure for `O=C(NN1C(=O)C2C3C=CC(C3)C2C1=O)c1ccncc1` (stereo not given): 5.7% (inactive); for `O=C(CN1C2CCCC1CC(NC(=O)c1ccccc1)C2)Nc1ccccc1` (stereo not given): 8.3% (inactive).
With `CCn1c(=O)cc(OCC(=O)Nc2ccc3c(c2)OCCO3)c2ccccc21`, the inhibition is 21.8% (inactive).
On the same count and under the same terms, the same measure for `O=C(/C=C/c1ccco1)Nc1nc(-c2ccccc2)cs1`: 26.4% (inactive); for `Nc1nc(N)c(N=Nc2ccc(S(N)(=O)=O)cc2)c(=O)[nH]1`: 13.6% (inactive); for `O=C(NNC(=S)NC(=O)c1ccccc1)c1ccc([N+](=O)[O-])cc1`: -13% (inactive).
Same read-out and setting: the same measure for `Cc1ccc(CNC(=O)CN2C(=O)NC(C)(c3ccccc3Cl)C2=O)cc1` (stereo not given): 6.8% (inactive); for `Cc1ccc2c(c1)C1C=CCC1C(C(=O)O)N2` (stereo not given): 39.2% (inactive).
Still for that read-out and setting: under `CCOC(=O)c1cc2c(=O)n3ccccc3nc2n(Cc2ccco2)c1=NC(=O)c1ccc(OC)cc1` stands 33.1% (inactive); under `COc1ccc(OC)c(C2CC(=O)N3CN(c4cccc(Cl)c4)CSC3=C2C#N)c1` (stereo not given), 37.5% (inactive); under `Cc1nc2c(c(=O)n1Cc1ccco1)c1nc3ccccc3nc1n2Cc1ccccc1`, 50.6% (active).
`COc1ccc(/C=C2\SC(=S)N(CCC(=O)NCCCN3CCOCC3)C2=O)cc1`: the inhibition was -10.7% (inactive).
Still for that read-out and setting: the same measure for `COc1cc(OC)cc(C(=O)OCC(=O)NC(C)CCc2ccccc2)c1` (stereo not given): 34.5% (inactive).
On the same count and under the same terms, the same measure for `CN(C)c1cccc(C(=O)OCC(=O)NC2CCCC2)c1`: 2.1% (inactive); for `CCCCOC(=O)Nc1nnc(CC)s1`: 3.8% (inactive); for `CCCOC(=O)/C(=C\C=C\c1ccco1)NC(=O)c1ccccc1`: 66.6% (active).
With `C#CCOCCOCCOCCNc1nc(N2CCN(C(=O)[C@H](Cc3ccc(O)cc3)n3cc([C@@H](N)CC(C)C)nn3)CC2)nc(N2CCN(C(=O)[C@H](Cc3cc4ccccc4[nH]3)n3cc([C@@H](N)CC(C)C)nn3)CC2)n1`, the inhibition is 22.3% (inactive).
Same read-out and setting: the same measure for `Cc1ccc(N=C2NC(=O)S/C2=C\c2ccco2)cc1`: 29.6% (inactive).
Take `O=C(Nc1cccc(S(=O)(=O)N2CCCCC2)c1)c1c2c(nc3ccccc13)CCN(Cc1ccccc1)C2`: the inhibition was 40.8% (inactive).
The same measure, in the same setting: the same measure for `CC(=O)Nc1cc2c3c(c1)CCN3C(=O)CC2`: 0.4% (inactive); for `CNC(=O)/C(C#N)=C/c1ccc(-c2ccc(OC)cc2[N+](=O)[O-])o1`: 11.4% (inactive).
Still for that read-out and setting: under `COC(c1ccccc1)c1nnc(CCC(=O)NCc2ccc3ncccc3c2)o1` (stereo not given) stands 50% (active).
Same read-out and setting: the same measure for `Cn1c(N)c(C(=O)COC(=O)c2cc(-c3ccccc3)nc3ccccc23)c(=O)n(Cc2ccccc2)c1=O`: 21.7% (inactive); for `COc1cc(/C=C2\SC(=Nc3ccccc3)N(CCc3c[nH]c4ccccc34)C2=O)ccc1OC(C)C(=O)O` (stereo not given): 6.2% (inactive); for `CS(=O)(=O)N(CC(=O)Nc1ccc2c(c1)OCCO2)Cc1ccc(Cl)cc1`: -3.3% (inactive).
As for `CCn1ncc(C2=NOC(C(=O)N3CCC(C(N)=O)CC3)C2)c1C` (stereo not given), the inhibition was 2.8% (inactive).
`COc1ccc(-c2cc(-c3ccco3)[nH]c(=O)c2C#N)cc1`: the inhibition was 24.8% (inactive).
Take `O=C(N/N=C/c1sc(N2CCOCC2)nc1-c1ccccc1)c1cccc(S(=O)(=O)N2CCCC2)c1`: the inhibition was 51.1% (active).
Same read-out and setting: under `COC(=O)c1sc2ccccc2c1NC(=O)c1ccc(S(=O)(=O)N2CCCCC2C)cc1` (stereo not given) stands -0.4% (inactive); under `Cc1cc(C)c(NC(=S)N(Cc2cccnc2)Cc2ccco2)c(C)c1`, 0.6% (inactive); under `CC(C)Oc1ccc(/C=C(\NC(=O)/C=C/c2ccco2)C(=O)NCCc2nc3ccccc3[nH]2)cc1`, 9.4% (inactive).
With `Cc1nn(Cc2noc(C(=O)NCCc3ccccn3)n2)c(C)c1Br`, the inhibition was 7.3% (inactive).
Same read-out and setting: under `CC(NC(=O)c1cc(Br)ccc1Br)c1ccccc1` (stereo not given) stands 15.9% (inactive); under `COc1ccccc1N1CCN(C(=O)c2ccc3nc(-c4ccco4)c(-c4ccco4)nc3c2)CC1`, 70% (active).
The same measure, in the same setting: under `C/C(=N\NC(=O)c1cccs1)c1ccc(C(=O)O)s1` stands 12.5% (inactive); under `COc1ccc(CCNC(=O)CCN2C(=O)[C@@H]3Cc4ccccc4CN3C2=O)cc1`, -3.7% (inactive).
On the same count and under the same terms, under `O=S(=O)(NC1=NCCCCC1)c1ccccc1Cl` stands 7.5% (inactive).
Take `COc1ccc(CNC(=O)Cn2nc([N+](=O)[O-])c(Br)c2C)cc1`: the inhibition was 2.9% (inactive).
Same read-out and setting: the same measure for `O=C(Nc1ccc(NC(=O)c2sc3ccccc3c2Cl)cc1Cl)c1ccco1`: 31.4% (inactive); for `CCc1nnc(N/N=C/c2c(C)[nH]c3ccccc23)n1N`: 55.5% (active); for `O=C(COc1ccccc1[N+](=O)[O-])N/N=C/C=C/c1ccco1`: 4.5% (inactive).
On to `Cc1ccc(N2CCN(C(=S)Nc3ccccc3C)CC2)cc1`, for which the inhibition was -9.9% (inactive).
As for `Cc1ccc(C)c(S(=O)(=O)NCc2ccc(C(=O)N3CCOCC3)cc2)c1`, the inhibition is -3.9% (inactive).
In the case of `Cc1[nH]n(-c2ccccc2)c(=O)c1C=Nc1ccc(S(N)(=O)=O)cc1`, the inhibition is 0.1% (inactive).
On the same count and under the same terms, the same measure for `O=C(O)CCCCC1SCC2NC(=O)NC21` (stereo not given): 8.5% (inactive) and -9.5% (inactive); for `Cn1c(=O)c2c(-c3ccc(C(C)(C)C)cc3)n(CC3CCCO3)cc2n(C)c1=O` (stereo not given): 8.1% (inactive); for `COc1cc(C(=O)NS(=O)(=O)c2ccccc2C)ccc1Cc1cn(C)c2ccc(NC(=O)OC3CCCC3)cc12`: 51.7% (active).
As to `O=C(NCc1nnc2c(C(F)(F)F)cc(Cl)cn12)c1ccc2c(c1)OCO2`, the inhibition is 9% (inactive).
With `CCOc1cc(C(=O)O)cc(Cl)c1OC`, the inhibition was 0.7% (inactive).
Same read-out and setting: the same measure for `O=C(Nc1cccc(S(=O)(=O)N2CCOCC2)c1)c1c2c(nc3ccccc13)CCC2`: 56% (active); for `Cc1cc(C)c2c(c1)NC(c1cc3c(cc1Br)OCO3)C1CC=CC21` (stereo not given): 12.6% (inactive); for `Cc1cc(C)c2nc(-c3ccccn3)cc(C(=O)Nc3ccc(S(=O)(=O)Nc4cc(C)on4)cc3)c2c1`: 39.7% (inactive).
As for `NC(=O)c1ccc2c(=O)n3c(-c4cc(Cl)c(N)c(Cl)c4)csc3nc2c1`, the inhibition was -27% (inactive).
Take `Clc1ccc2nnnc(-c3ccccc3)c2c1`: the inhibition is 8.1% (inactive).
Still for that read-out and setting: under `CC(C)Oc1ccc(/C=C/C(=O)NCC2COc3ccccc3O2)cc1` (stereo not given) stands -5% (inactive).
Still for that read-out and setting: under `CCn1c(C)c(CS(=O)(=O)c2ccccc2)[nH]c1=O` stands 73.9% (active); under `CCCc1cc(=O)[nH]c(SCC(=O)N2CCC(C)CC2)n1`, 12% (inactive); under `O=C1/C(=C/c2ccco2)Cc2ccccc21`, 11.1% (inactive).
As to `COC(=O)C1CCCN1S(=O)(=O)c1ccccc1NC(=O)c1cc(OC)c(OC)c(OC)c1` (stereo not given), the inhibition is 12.9% (inactive).
Same read-out and setting: the same measure for `O=c1cc(/N=C/c2coc3c(ccc4ccccc43)c2=O)[nH]c(=S)[nH]1`: 52.9% (active); for `COc1ccccc1/C=c1\sc2nc(-c3ccco3)nn2c1=O`: 35.1% (inactive).
For `COc1ccc(-c2cc(C(F)(F)F)c(C#N)c(SCC(=O)O)n2)cc1`, the inhibition is 22% (inactive).
The same measure, in the same setting: the same measure for `Cc1cc(-c2csc(NC(=O)c3ccc(C#N)cc3)n2)c(C)n1Cc1ccccc1`: 31.3% (inactive); for `CN1CCN(C(CC(=O)Nc2cccc(O)c2)C(=O)O)CC1` (stereo not given): 0.5% (inactive); for `COc1cccc(/C=C(/CC(=O)Nc2ccc(N3CCOCC3)cc2)c2nc3ccccc3s2)c1`: 59.9% (active).
For `CN(C)C(=O)c1ccc(NC(=O)COc2ccc([N+](=O)[O-])cc2)cc1`, the inhibition was 5.1% (inactive).
Take `Cc1ccc(CNC(=O)c2ccc(S(=O)(=O)Nc3c(C)n(C)n(-c4ccccc4)c3=O)cc2)cc1`: the inhibition was 0.9% (inactive).
Still for that read-out and setting: the same measure for `COc1ccccc1CNc1cc(CSc2ccc(Cl)cc2)nc(C)n1`: -1.5% (inactive); for `CCOc1ccc(C(CCc2ccccc2)NC(=O)c2ccccc2F)cc1OCC` (stereo not given): 5.7% (inactive).
On the same count and under the same terms, under `O=C(Cn1c(=O)sc2ccccc21)Nc1ccc(S(=O)(=O)N2CCCCC2)cc1` stands 18% (inactive); under `Cc1cc(C)nc(Nc2ncc(O)n2-c2ccc(C)c(Cl)c2)n1`, 6% (inactive); under `O=C1C2C3C=CC(C3)C2C(=O)N1c1ccc(-c2nc3ccccc3o2)cc1` (stereo not given), 15.5% (inactive).
In the case of `CNc1ccc(Br)cc(C(=O)/C=C/c2ccc(Cl)cc2Cl)c1=O`, the inhibition is 52.7% (active).
Turning to `CCOC(=O)CNC(=O)c1cc(-c2ccc3c(c2)OCCO3)oc1C`, the inhibition was 10.9% (inactive).
Same read-out and setting: under `O=C(CSc1nnc(-c2ccccc2O)o1)Oc1ccc(Br)cc1` stands 3% (inactive); under `CC(=O)Oc1ccc2c(=O)c(/C=N/c3cc(=O)[nH]c(=S)[nH]3)coc2c1`, 23.2% (inactive); under `O=C(N/N=C/c1ccoc1)c1cc(O)cc(O)c1`, 18.3% (inactive).
For `CCCCN(C)C(=O)CSc1nc(NCc2ccc(OC)cc2)c2ccccc2n1`, the inhibition is -1% (inactive).
Still for that read-out and setting: the same measure for `O=C(CCC(=O)N(CC(=O)NC1CCCCC1)Cc1ccccc1)Nc1ccccn1`: -13% (inactive); for `Cc1cccc(/C=N/N2CCN(c3ccccc3)CC2)c1`: -12.6% (inactive); for `CCCCc1ccc(-c2csc(/C(C#N)=C\c3ccco3)n2)cc1`: 57.8% (active).
On to `C=C1CCC[C@]2(C)C[C@H]3OC(=O)C(CN(Cc4ccc(OC)c(OC)c4)CC(C)O)[C@H]3CC12` (stereo not given in full), for which the inhibition is 6.9% (inactive).
The same measure, in the same setting: under `Cc1ccc(C(=O)NCCCN2CCOCC2)cc1Cl` stands 4.3% (inactive); under `CCc1ccccc1N1CSC2=C(C#N)C(c3ccccc3F)CC(=O)N2C1` (stereo not given), 84.5% (active).
The same measure, in the same setting: the same measure for `Nc1nc(O)c(N=Nc2ccc(S(N)(=O)=O)cc2)c(=O)[nH]1`: 50% (active).
On to `O=S(=O)(Nc1cc(Sc2ncn[nH]2)c(O)c2ccccc12)c1ccccc1`, for which the inhibition is 56.7% (inactive). Also, under setting [1], the inhibition is -21.5%.
Regarding `COCCn1c(SCC(=O)Nc2ccc(F)cc2)nc2ccccc2c1=O`, the inhibition is 6.9% (inactive).
`Cc1ccc(C)c(N2CCN(C(=O)c3ccc4nc(-c5ccco5)c(-c5ccco5)nc4c3)CC2)c1`: the inhibition was 56.6% (inactive). Moreover, the inhibition under setting [1] is 15.5%.
For the compound `CC(C)(C)OC(=O)N/N=C/c1cc(N=Nc2ccccc2)ccc1O`, the inhibition was 3.5% (inactive).
Still for that read-out and setting: under `CC(/C=N/NC(=O)c1cc(-c2ccc(Cl)cc2)nc2ccccc12)=C\c1ccco1` stands 37.8% (inactive); under `Cc1cc(OCC(O)CN2CCCC2)ccc1C(C)C` (stereo not given), -5.6% (inactive).
As for `NC1=NC[C@@H](Cc2ccc(O)cc2)N1CCc1cccc(F)c1`, the inhibition was 16.7% (inactive).
Same read-out and setting: under `O=S(=O)(NCc1ccccc1)NCc1ccccc1` stands 0.7% (inactive); under `Cn1cccc1C(C#N)(CC#N)c1cccc(F)c1C#N` (stereo not given), 14.3% (inactive).
The same measure, in the same setting: under `Cc1ccc(Nc2nc(-c3c(C)nc4ncccn34)cs2)cc1` stands 7.5% (inactive); under `COc1ccc(/C=C/c2ccc3c(Br)ccc(O)c3n2)cc1`, 32.5% (inactive).

These data come from PubChem BioAssay AID2073 (Sanford-Burnham Center for Chemical Genomics, 2009).
